Data on 8 compounds can be found in PubChem BioAssay (NCI).

The panel holds about 83,000 compounds, 20% with a hit somewhere; the sample as a whole holds those more often.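 Interpretation: 100, growth as untreated; towards 0, rising growth inhibition; 0, no net growth; 0 to -100, cell death. Compounds scoring below 10 were considered active.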 A number with no mark means an inactive call. Activity calls are given as the source filed them.

Test systems include SK-MEL-2 melanoma; EKVX NSCLC; SN12C renal; UO-31 renal; TK-10 renal; ACHN renal; CAKI-1 renal; A498 renal; CCRF-CEM leukemia; MOLT-4 leukemia; SR leukemia; RPMI-8226 leukemia; OVCAR-8 ovarian; OVCAR-5 ovarian; OVCAR-4 ovarian; SK-OV-3 ovarian; IGROV1 ovarian; OVCAR-3 ovarian; HS 578T breast; NCI/ADR-RES ovarian.
Common to all, as to assay: NCI-60 one-dose screen, 48 h (100 = growth as untreated, 0 = no growth, -100 = all killed)
Holding throughout (conditions): 10 µM unless noted

Turning to `C=C(C)[C@@H]1CC[C@]2(C(=O)O)CC[C@]3(C)[C@H](CC[C@@H]4[C@@]5(C)C[C@@H](CC#Cc6ccc(C(C)=O)s6)[C@H](O)C(C)(C)[C@@H]5CC[C@]43C)[C@@H]12`, the growth in the assay with SK-MEL-2 melanoma is 51.9%; in the assay with EKVX NSCLC, 53.2%; in the assay on SN12C renal, 68%; in the assay on UO-31 renal, 56.6%; in the assay on TK-10 renal, 49.6%; with ACHN renal, 47.9%. The growth with CAKI-1 renal is 40.7%; with A498 renal, -3.73% (active); in the assay with CCRF-CEM leukemia it was 44.7%; in the assay with MOLT-4 leukemia, 32.5%; in the assay with SR leukemia, 78.3%; in the assay with RPMI-8226 leukemia, 40%. Further, the growth in the assay on OVCAR-8 ovarian is 38.4%; in the assay on OVCAR-5 ovarian it was 98%; in the assay on OVCAR-4 ovarian it was 33.6%; in the assay on SK-OV-3 ovarian, 27.7%; with IGROV1 ovarian, 89.1%; with OVCAR-3 ovarian it was 58.4%. Besides, the growth was 73.1% in the assay on HS 578T breast and 76.3% with NCI/ADR-RES ovarian.

As to `COc1cccc(-c2nc3sccn3c2-c2ccnc(NCCN3CCCNS3(=O)=O)n2)c1`, the growth was 86.3% in the assay on SK-MEL-2 melanoma; 110% in the assay with EKVX NSCLC; 60.8% in the assay with SN12C renal; 70.7% with UO-31 renal; 115% with TK-10 renal; 48.4% in the assay on ACHN renal. The growth with CAKI-1 renal is 44.6%; in the assay on A498 renal it was 108%; in the assay with CCRF-CEM leukemia, 68.1%; in the assay with MOLT-4 leukemia, 87.5%; in the assay with SR leukemia, 59.5%; in the assay on RPMI-8226 leukemia, 102%. Further, the growth with OVCAR-8 ovarian was 83.8%; in the assay with OVCAR-5 ovarian, 112%; in the assay with OVCAR-4 ovarian, 81.5%; with SK-OV-3 ovarian it was 54.8%; in the assay on IGROV1 ovarian, 75%; in the assay with OVCAR-3 ovarian, 102%. Also, the growth with HS 578T breast and in the assay with NCI/ADR-RES ovarian was 105% each time.

On to `NC(CCC(=O)NC(CS)C(=O)NCC(=O)O)C(=O)O` (stereo not given), for which the growth is 100% with SK-MEL-2 melanoma; 99.8% in the assay with EKVX NSCLC; 108% in the assay with SN12C renal; 85.9% in the assay on UO-31 renal; 154% with TK-10 renal; 104% in the assay with ACHN renal. In addition, the growth with CAKI-1 renal was 100%; in the assay on A498 renal, 127%; in the assay on CCRF-CEM leukemia, 121%; in the assay on MOLT-4 leukemia it was 102%; with SR leukemia, 97.3%; with RPMI-8226 leukemia it was 74.2%. Further, the growth was 98.7% with OVCAR-8 ovarian; 97.6% in the assay on OVCAR-5 ovarian; 108% in the assay with OVCAR-4 ovarian; 116% with SK-OV-3 ovarian; 98.1% with IGROV1 ovarian; 110% in the assay with OVCAR-3 ovarian. The growth with HS 578T breast and in the assay with NCI/ADR-RES ovarian was 107% throughout.

Regarding `CCCCCCCCCCCCCCCCCC1=NCCN1CCO`, the growth in the assay on SK-MEL-2 melanoma is 88.9%; with EKVX NSCLC it was 78.2%; with SN12C renal it was 86%; with UO-31 renal, 48.7%; in the assay on TK-10 renal, 87.9%; with ACHN renal, 60.7%. Besides, the growth with CAKI-1 renal was 55.7%; in the assay on A498 renal it was 106%; in the assay with CCRF-CEM leukemia, 53.9%; in the assay with MOLT-4 leukemia, 30.3%; in the assay on SR leukemia, 7.41% (active); with RPMI-8226 leukemia, 78.9%. The growth in the assay with OVCAR-8 ovarian was 70.5%; in the assay on OVCAR-5 ovarian it was 82.7%; in the assay on OVCAR-4 ovarian, 115%; in the assay with SK-OV-3 ovarian it was 97.9%; in the assay on IGROV1 ovarian it was 25.7%; in the assay on OVCAR-3 ovarian, 77%. In addition, the growth with HS 578T breast was 85.8%; in the assay with NCI/ADR-RES ovarian, 84.5%.

With `CC(C)(C)[Si](C)(C)OC1[C@@H](O[Si](C)(C)C(C)(C)C)[C@@H](CNC(=O)NC(=O)NC(=O)CI)O[C@H]1n1cnc2c(NC(=O)Nc3ccccc3)ncnc21` (stereo not given in full), the growth with SK-MEL-2 melanoma was 92.8%; in the assay on EKVX NSCLC, 56.5%; with SN12C renal it was 84.1%; in the assay with UO-31 renal, -89.2% (active); in the assay with TK-10 renal, 46.6%; with ACHN renal it was -22.7% (active). For the same compound, the growth was 47.8% in the assay on CAKI-1 renal; 73.8% in the assay on A498 renal; -38.5% (active) in the assay on CCRF-CEM leukemia; 29.6% in the assay with MOLT-4 leukemia; 2.35% (active) in the assay on SR leukemia; 35.2% in the assay with RPMI-8226 leukemia. Also, the growth is -9.33% (active) in the assay on OVCAR-8 ovarian; 67.3% with OVCAR-5 ovarian; 42.9% with OVCAR-4 ovarian; 92.6% with SK-OV-3 ovarian; -65.4% (active) with IGROV1 ovarian; -63.5% (active) with OVCAR-3 ovarian. The growth is 67.4% in the assay with HS 578T breast and 4.72% (active) in the assay with NCI/ADR-RES ovarian.

As to `CN(C)c1nc(-c2cccs2)n2nc(-c3ccc(Cl)cc3)cc2n1`, the growth in the assay with SK-MEL-2 melanoma is 67%; in the assay with EKVX NSCLC it was 49.6%; in the assay on SN12C renal, 44.9%; in the assay with UO-31 renal, -63.9% (active); with TK-10 renal, -23.1% (active); in the assay on ACHN renal, -21.1% (active). For the same compound, the growth in the assay with CAKI-1 renal was 18.8%; in the assay on A498 renal, -11.4% (active); in the assay on CCRF-CEM leukemia, 73.8%; in the assay with MOLT-4 leukemia it was 82.1%; with SR leukemia, 58.7%; in the assay on RPMI-8226 leukemia, 74.3%. For the same compound, the growth in the assay on OVCAR-8 ovarian is 11.8%; in the assay on OVCAR-5 ovarian, 75.6%; in the assay on OVCAR-4 ovarian it was -39.5% (active); in the assay on SK-OV-3 ovarian it was -54.2% (active); with IGROV1 ovarian, 11.9%; in the assay with OVCAR-3 ovarian it was 14.8%. For the same compound, the growth in the assay on HS 578T breast was -2.48% (active); in the assay on NCI/ADR-RES ovarian, 38.3%.

For the compound `COc1cc(/C=C2\CN(C(=O)OC(C)(C)C)C/C(=C\c3ccc(O)c(OC)c3)C2=O)ccc1O`, the growth with SK-MEL-2 melanoma is 86.2%; with EKVX NSCLC, 92.8%; in the assay with SN12C renal, 88.9%; with UO-31 renal, 81%; in the assay on TK-10 renal it was 105%; in the assay with ACHN renal, 100%. In addition, the growth with CAKI-1 renal is 74.2%; with A498 renal, 104%; in the assay with CCRF-CEM leukemia, 101%; with MOLT-4 leukemia it was 47.4%; with SR leukemia it was 79.9%; in the assay with RPMI-8226 leukemia it was 71.8%. Also, the growth is 89.6% in the assay with OVCAR-8 ovarian; 107% with OVCAR-5 ovarian; 97.6% in the assay on OVCAR-4 ovarian; 105% in the assay on SK-OV-3 ovarian; 110% in the assay with IGROV1 ovarian; 98.6% in the assay with OVCAR-3 ovarian. Moreover, the values for the growth in the assay with HS 578T breast and in the assay with NCI/ADR-RES ovarian were 91.3% and 102%, respectively.

Consider `CC(C)(C)[Si](C)(C)OC1[C@@H](O[Si](C)(C)C(C)(C)C)[C@@H](CNC(=O)NC(=O)NC(=O)CCl)O[C@H]1n1cnc2c(NC(=O)Nc3ccccc3)ncnc21` (stereo not given in full), for which the growth with SK-MEL-2 melanoma was 84.9%; with EKVX NSCLC, 86.3%; with SN12C renal, 54.6%; in the assay on UO-31 renal, -94.9% (active); in the assay on TK-10 renal, 97.2%; in the assay on ACHN renal, -12.9% (active). The growth in the assay with CAKI-1 renal is 76.2%; in the assay on A498 renal, 88.7%; in the assay on CCRF-CEM leukemia it was -30.4% (active); in the assay on MOLT-4 leukemia, 4.05% (active); in the assay with SR leukemia, -10.7% (active); with RPMI-8226 leukemia, 46.8%. The growth in the assay on OVCAR-8 ovarian is 25.1%; in the assay with OVCAR-5 ovarian, 74.1%; with OVCAR-4 ovarian, 58.1%; with SK-OV-3 ovarian, 97.3%; with IGROV1 ovarian it was -51.8% (active); with OVCAR-3 ovarian, -6.77% (active). Also, the growth was 74.3% in the assay with HS 578T breast and 50.4% in the assay with NCI/ADR-RES ovarian.
